# Literature values in PubChem BioAssay AID977611.
# The whole screen tested about 3,900 compounds, of which about 3,900 (100%) were called active. Cut-off not given; nearly all actives show Kd up to about 4200 µM. So high a share suggests a set chosen from earlier hits. The list shows a part of the results. Numbered stars: 1 amine (or outer) side, 2 acyl side, 3 side chain; on linkers, the order of the positions; unused ones are H or OH. *1 amine or outer side, *2 acyl side, *3 side chain or, on linkers, in order; H or OH if unused. Where a SMILES comes first, the peptide text is derived from it. Non-standard residues stand in square brackets, D forms with d. Square brackets hold non-standard residues; d marks the D form. Residues, ends and D or L forms follow the SMILES beside them. Peptide text beside a SMILES is read from it. [ ]: non-standard residue; d: D form. X1 = O=C([C@H](Cc1ccc(O[P+](O)(O)O)cc1)N[*:1])[*:2]; Thr(P(OH)3+) = C[C@@H](O[P+](O)(O)O)[C@H](N)C(=O)O; Lys(Me3) = C[N+](C)(C)CCCC[C@H](N)C(=O)O; Orn(CH(NH2)2) = NC(N)NCCC[C@H](N)C(=O)O; X2 = CNC(N)NCCC[C@H](N[*:1])C(=O)[*:2]; ΔPro = O=C(O)[C@@H]1C=CCN1
# Experiment: PubChem AID 977611
# Conditions: PDB protein-ligand complexes, literature Kd
compound,measurement,setting,value
C[C@H](N)C(=O)N[C@@H](CCCNC(N)N)C(=O)N[C@H](C(=O)N[C@@H](CCCCN)C(=O)N[C@@H](CCC(N)=O)C(=O)N[C@H](C(=O)N[C@@H](C)C(=O)N[C@@H](CCCNC(N)N)C(=O)N[C@@H](CCCC[N+](C)(C)C)C(=O)N[C@@H](CO)C(=O)O)[C@@H](C)O)[C@@H](C)O,Kd,"protein: Histone-lysine N-methyltransferase NSD3, PDB entry 4gng",290000 nM (active)
CC(C)C[C@H](N)C(=O)N[C@@H](C)C(=O)N[C@H](C(=O)N[C@@H](CCCCN)C(=O)N[C@@H](C)C(=O)N[C@@H](C)C(=O)N[C@@H](CCCNC(N)N)C(=O)N[C@@H](CCCC[N+](C)(C)C)C(=O)N[C@@H](CO)C(=O)O)[C@@H](C)O (H-LATKAA[Orn(CH(NH2)2)][Lys(Me3)]S-OH),Kd,"protein: Polycomb protein, PDB entry 1pdq",5000 nM (active)
C[C@H](NC(=O)[C@@H](NC(=O)[C@H](CCC(N)=O)NC(=O)[C@H](CCCCN)NC(=O)[C@@H](N)[C@@H](C)O)[C@@H](C)O)C(=O)N[C@@H](CCCNC(N)N)C(=O)N[C@@H](CCCC[N+](C)(C)C)C(=O)N[C@@H](CO)C(=O)O (H-TKQTA[Orn(CH(NH2)2)][Lys(Me3)]S-OH),Kd,"protein: SHH1 SAWADEE, PDB entry 4iur",2630 nM (active)
CNC(N)NCCC[C@H](NC(=O)[C@H](C)N)C(=O)N[C@H](C(=O)N[C@@H](CCCC[N+](C)(C)C)C(=O)N[C@@H](CCC(N)=O)C(=O)N[C@H](C(=O)N[C@@H](C)C(=O)N[C@@H](CCCNC(N)N)C(=O)N[C@@H](CCCCN)C(=O)N[C@@H](C)C(=O)N[C@@H](C)C(=O)NCC(=O)O)[C@@H](C)O)[C@@H](C)O (stereo partly drawn) (H-A[X2]T[Lys(Me3)]QTA[Orn(CH(NH2)2)]KAAG-OH),Kd,"protein: RAG2-PHD, PDB entry 2v85",34600 nM (active)
C[C@H](NC(=O)[C@@H](NC(=O)[C@H](CCC(N)=O)NC(=O)[C@@H](N)CCCCN)[C@@H](C)O)C(=O)N[C@@H](CCCNC(N)N)C(=O)N[C@@H](CCCC[N+](C)(C)C)C(=O)N[C@@H](CO)C(=O)O (H-KQTA[Orn(CH(NH2)2)][Lys(Me3)]S-OH),Kd,"protein: Chromo domain-containing protein 1, Chp1, PDB entry 3g7l",190 nM (active)
C[C@H](N)C(=O)N[C@@H](CCCNC(N)N)C(=O)N[C@H](C(=O)N[C@@H](CCCC[N+](C)(C)C)C(=O)N[C@@H](CCC(N)=O)C(=O)N[C@H](C(=O)N[C@@H](C)C(=O)N[C@@H](CCCNC(N)N)C(=O)N[C@@H](CCCCN)C(=O)N[C@@H](CO)C(=O)N[C@H](C=O)[C@@H](C)O)[C@@H](C)O)[C@@H](C)O,Kd,"protein: Inhibitor of growth protein 4( ING4) PHD domain, PDB entry 2pnx",7900 nM (active)
N[C@H]1[C@H](O[C@H]2[C@H](O)[C@@H](N)[C@H](O[C@H]3[C@H](O)[C@@H](N)[C@H](O[C@H]4[C@H](O)[C@@H](N)[C@H](O[C@H]5[C@H](O)[C@@H](N)C(=O)O[C@@H]5CO)O[C@@H]4CO)O[C@@H]3CO)O[C@@H]2CO)O[C@H](CO)[C@@H](O)[C@@H]1O,Kd,"protein: Ostrinia furnacalis Group I chitinase catalytic domain, PDB entry 3wqw",5900 nM (active)
N[C@@H]1[C@@H](O)[C@H](O[C@@H]2O[C@H](CO)[C@@H](O[C@@H]3O[C@H](CO)[C@@H](O[C@@H]4O[C@H](CO)[C@@H](O[C@@H]5O[C@H](CO)[C@@H](O)[C@H](O)[C@H]5N)[C@H](O)[C@H]4N)[C@H](O)[C@H]3N)[C@H](O)[C@H]2N)[C@@H](CO)O[C@H]1O,Kd,"protein: Ostrinia furnacalis Group I chitinase catalytic domain, PDB entry 3wqv",6200 nM (active)
H-ATFYVA-OH,Kd,"protein: protease, tethered dimer, PDB entry 4eqj",2520 nM (active)
H-AQTFYVDG-OH,Kd,"protein: HIV-1 protease, PDB entry 2nxm",6400 nM (active)
H-AEVFYVDGA-OH,Kd,"protein: HIV-1 protease, PDB entry 2nxl",540 nM (active)
H-AETFYVD-OH,Kd,"protein: protease, tethered dimer, PDB entry 4ep2",4430 nM (active)
CC[C@H](C)[C@H](NC(=O)[C@H](CCC(=O)O)NC(=O)[C@H](CCC(=O)O)NC(=O)[C@H](Cc1ccccc1)NC(=O)[C@H](CC(=O)O)NC(=O)CN)C(=O)N1CC=C[C@H]1C(=O)NCC(=O)N[C@@H](CCC(=O)O)C(=O)N[C@@H](Cc1ccc(O)cc1)C(=O)N[C@@H](C)C(=O)O (H-GDFEEI[ΔPro]GEYA-OH),Kd,"protein: thrombin alpha, PDB entry 1a3e",3.5 nM (active)
CC(C)[C@H](NC(=O)[C@H](Cc1ccc(O)cc1)NC(=O)[C@H](CC(N)=O)NC(=O)CN)C(=O)N[C@H](C(=O)N[C@H](C(=O)N[C@@H](Cc1ccc(O[P+](O)(O)O)cc1)C(=O)N[C@@H](C)C(=O)O)[C@@H](C)O)C(C)C (H-GNYVVT[X1]A-OH),Kd,"protein: phosphotyrosine (pTyr) scaffold Fab, PDB entry 4jfx",360 nM (active)
COc1cc2c(c(OC)c1OC)C1=CCC(=O)C(=O)C=C1[C@@H](NC(C)=O)CC2,Kd,"protein: Bromodomain-containing protein 4, BRD4(1), PDB entry 4lys",46000 nM (active)
COc1cc(/C=C/CO)ccc1O,Kd,"protein: Coniferyl alcohol 9-O-methyltransferase, PDB entry 4e70",5260 nM (active)
CC(C)[C@H](NC(=O)[C@H](Cc1ccc(O)cc1)NC(=O)[C@H](CC(N)=O)NC(=O)CNC(=O)[C@@H](N)CCCCN)C(=O)N[C@H](C(=O)N[C@H](C(=O)N[C@@H](CO[P+](O)(O)O)C(=O)N[C@@H](Cc1cnc[nH]1)C(=O)O)[C@@H](C)O)C(C)C,Kd,"protein: phosphoserine (pSAb) scaffold Fab, PDB entry 4jfz",71 nM (active)
CC(C)[C@H](NC(=O)[C@H](Cc1ccc(O)cc1)NC(=O)[C@H](CC(N)=O)NC(=O)CNC(=O)[C@@H](N)CCCCN)C(=O)N[C@H](C(=O)N[C@H](C(=O)N[C@@H](CO[P+](O)(O)O)C(=O)O)[C@@H](C)O)C(C)C,Kd,"protein: phosphoserine/threonine (pSTAb) scaffold Fab, PDB entry 4jg0",172 nM (active)
CC(C)[C@H](NC(=O)[C@H](Cc1ccc(O)cc1)NC(=O)[C@H](CC(N)=O)NC(=O)CNC(=O)[C@@H](N)CCCCN)C(=O)N[C@H](C(=O)N[C@H](C(=O)N[C@H](C(=O)N[C@@H](Cc1cnc[nH]1)C(=O)O)[C@@H](C)O[P+](O)(O)O)[C@@H](C)O)C(C)C (H-KGNYVVT[Thr(P(OH)3+)]H-OH),Kd,"protein: phosphoserine/threonine (pSTAb) scaffold Fab, PDB entry 4jg1",232 nM (active)
C[C@@H]1O[C@@H](Oc2c(-c3ccc(O)c(O)c3)oc3cc(O)cc(O)c3c2=O)[C@H](O)[C@H](O)[C@H]1O,Kd,"protein: Ribosomal protein S6 kinase alpha-3, PDB entry 4gue",5800 nM (active)
CC1=CC(N)c2ccccc2N1CCCCCCCCCCN1c2ccccc2C(N)=CC1C (stereo not drawn),Kd,"protein: Putative regulatory protein, PDB entry 3vw0",21200 nM (active)
Cc1cc(=N)c2ccccc2n1CCCCCCCC/C=C/N1c2ccccc2C(N)=CC1C (stereo not drawn),Kd,"protein: Chitinase A, PDB entry 3arp",70 nM (active)
Cc1cc(=N)c2ccccc2n1CCCCCCCCCCN1c2ccccc2C(N)=CC1C (stereo not drawn),Kd,"protein: Chitinase A(W275G mutant), PDB entry 3art",37000 nM (active)
CCOc1cc(C(=O)O)nc2c(NC(=O)c3cc(O)c4cccc(NC(=O)c5cc(O)c6cccc(NC(=O)c7cc(OCC(C)C)c8cccc(NC(=O)NCCCCOc9cccc(CNC(=O)c%10ccc(S(N)(=O)=O)cc%10)c9)c8n7)c6n5)c4n3)cccc12,Kd,"protein: Human Carbonic Anhydrase II, PDB entry 4lp6",5.36 nM (active)
OS(O)(O)OC1C(OS(O)(O)O)C(OS(O)(O)O)C(OS(O)(O)O)C(OS(O)(O)O)C1OS(O)(O)O (stereo not drawn),Kd,"protein: HISTIDINE ACID PHOSPHATASE, PDB entry 4aro",160 nM (active)
Cc1cc(OCCCS(C)(=O)=O)cc(C)c1-c1cccc(COc2ccc3c(c2)OC[C@H]3CC(=O)O)c1,Kd,"protein: Free fatty acid receptor 1,Lysozyme hGPR40(L42A,F88A,G103A,Y202F mutant), PDB entry 4phu",12 nM (active)
CN(C)CCCn1cc(C2C(=O)NC(=O)C2c2c[nH]c3ccccc23)c2ccccc21 (stereo not drawn),Kd,"protein: human PIM1 kinase domain, PDB entry 1xws",10 nM (active)
C[C@H]1O[C@@H](c2cccc(O)c2O)N[C@@H]1C(=O)NCCCN(CCCNC(=O)c1cccc(O)c1O)C(=O)[C@H]1N[C@H](c2cccc(O)c2O)O[C@@H]1C,Kd,"protein: Ferric vibriobactin ABC transporter, periplasmic ferric vibriobactin-binding protein, PDB entry 3r5t",2.65 nM (active)
CN(C)C1=CCN(Cc2ccc(CCCCc3ccc(Cn4cnc5c(N)ncnc54)cc3)cc2)C=C1,Kd,"protein: CHOLINE KINASE ALPHA, PDB entry 3zm9",38 nM (active)
Ac-SISYTDEIEEEDYD-OH,Kd,"protein: Fibronectin, PDB entry 4pz5",121 nM (active)
CC[C@H](C)[C@H](NC(=O)[C@H](CC(=O)O)NC(=O)[C@H](CS)NC(=O)[C@H](CCC(N)=O)NC(=O)[C@@H](NC(=O)CNC(=O)[C@@H](NC(=O)[C@@H](NC(=O)[C@H](CO)NC(=O)[C@H](CO)NC(=O)[C@H](C)N)[C@@H](C)O)[C@@H](C)O)[C@@H](C)O)C(N)=O (H-ASSTTGTQCDI-NH2),Kd,"protein: Dynein light chain 1, cytoplasmic LC8, PDB entry 4qh8",12800 nM (active)
CC[C@H](C)[C@H](NC(=O)[C@@H](NC(=O)[C@H](CC(C)C)NC(=O)[C@@H](N)CO)[C@@H](C)O)C(=O)N[C@@H](Cc1ccc(O[P+](O)(O)O)cc1)C(=O)N[C@@H](C)C(=O)N[C@@H](CCC(N)=O)C(=O)N[C@H](C(=O)N[C@@H](CCC(N)=O)C(=O)N[C@@H](CCCCN)C(=O)O)C(C)C (H-SLTI[X1]AQVQK-OH),Kd,"protein: EWS/FLI1 activated transcript 2(ETA-2), PDB entry 1i3z",131 nM (active)
same,Kd,"protein: SAP, PDB entry 1d4w",120 nM (active)
CC[C@H](C)[C@H](NC(=O)[C@H](CO)NC(=O)[C@H](CO)NC(=O)[C@H](CCC(N)=O)NC(=O)[C@@H](NC(=O)[C@H](CCC(N)=O)NC(=O)[C@H](CCCNC(N)N)NC(=O)[C@H](Cc1ccccc1)NC(=O)[C@@H](NC(=O)[C@@H](N)CCCNC(N)N)[C@@H](C)O)C(C)C)C(=O)N[C@@H](CO)C(=O)N[C@@H](CC(=O)O)C(=O)N[C@@H](Cc1ccccc1)C(=O)N[C@@H](Cc1ccc(O)cc1)C(=O)N[C@@H](CC(=O)O)C(=O)O (H-[Orn(CH(NH2)2)]TF[Orn(CH(NH2)2)]QVQSSISDFYD-OH),Kd,"protein: Lipoprotein outS, PDB entry 4k0u",55 nM (active)
H-YAESGIQTDL-OH,Kd,"protein: Dynein light chain 1, cytoplasmic, PDB entry 4ds1",17900 nM (active)
CC(C)C[C@H](NC(=O)[C@H](CC(C)C)NC(=O)[C@H](CC(N)=O)NC(=O)[C@@H](NC(=O)[C@H](C)NC(=O)[C@H](CCCCN)NC(=O)[C@H](CO)NC(=O)[C@H](CCCCN)NC(=O)[C@@H](NC(=O)[C@@H](N)CC(C)C)C(C)C)[C@@H](C)O)C(=O)N[C@H](C=O)Cc1ccc(O)cc1 (H-LVKSKATNLLY-aldehyde),Kd,"protein: ATP-Dependent Clp Protease Adapter Protein ClpS, PDB entry 2w9r",4800 nM (active)
CC[C@H](C)[C@H](NC(=O)[C@@H](NC(=O)[C@H](CC(C)C)NC(=O)[C@H](CO)NC(=O)[C@@H](N)CCCCN)[C@@H](C)O)C(=O)N[C@@H](Cc1ccc(O)cc1)C(=O)N[C@@H](C)C(=O)N[C@@H](CCC(N)=O)C(=O)N[C@H](C(=O)N[C@@H](CCC(N)=O)C(=O)N[C@@H](CCCCN)C(=O)O)C(C)C (H-KSLTIYAQVQK-OH),Kd,"protein: SAP, PDB entry 1d4t",650 nM (active)
CC[C@H](C)[C@H](NC(=O)[C@H](Cc1ccccc1)NC(=O)[C@@H](NC(=O)[C@H](CO)NC(=O)[C@H](CO)NC(=O)[C@H](C)NC(=O)[C@@H](NC(=O)[C@@H](N)CCCNC(N)N)C(C)C)C(C)C)C(=O)N[C@H](C(=O)O)[C@@H](C)O (H-[Orn(CH(NH2)2)]VASSVFIT-OH),Kd,"protein: Filamin-A, PDB entry 2w0p",300 nM (active)
